# A selection: hits, their analogues and other compounds. The true share with any hit is near 1.4%.
# FPRL1 ligand = binds the human formylpeptide receptor-like-1 FPRL1; FPRL1-expressing cells, fluorescent ligand binding inhibition, flow cytometry; inhibition, % (no concentration beside the values); hit rate 0.3% among 24,000; AID 441; P25090;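 further: 0% = buffer alone and 100% = receptor blocker peptide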
# VLA-4 antagonist = inhibitors of LDV-FITC ligand binding to Mn2+-activated human VLA-4 integrin. P13612. Jurkat cells, LDV-FITC binding with Mn2+, flow cytometry; 100% = Mn2+-driven binding gain fully reversed. inhibition, % at 10 µM (by protocol). hit rate 0.2% among 24,000. AID 529;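 active means inhibition above 50%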;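 further: 0% = Mn2+ stimulated cells lacking compound and 100% = ligand binding without Mn2+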
# FPR binder = binds the human formylpeptide receptor FPR | P21462 | FPR-expressing cells, fluorescent ligand binding, flow cytometry | inhibition, % (test concentration not listed) | hit rate 0.74% among 24,000 | AID 440;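 further: 0% = buffer wells and 100% = receptor blocker peptide wells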
# VLA-4 agonist = allosterically activates the human VLA-4 integrin | 24,000 tested, under 10 active | AID 528 | P13612 | Jurkat cells, LDV-FITC binding, flow cytometry | activation, % at 10 µM (by protocol);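 active means fluorescent ligand binding to cells raised by more than 40% of the manganese-induced maximum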;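 further: 0% = ligand binding without compound and 100% = manganese-stimulated maximal binding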
# Autofluor Jurkat = autofluorescence counter-screen for VLA-4 integrin assays. Jurkat cells, compound autofluorescence, flow cytometry; active compounds read high; 1 = vehicle-only cell background. fluorescence ratio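 (tested at 10 µM compound in the well)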. hit rate 0.61% among 24,000;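 active means fluorescence ratio above 2.44, which is 1 plus 3 SD of all ratios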;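 further: green fluorescence of cells measured with 488 nm excitation and 530 nm emission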
# The depositor's hits bear a star. Unless noted, no stated cut-off is given here; in the data, active means inhibition above about 30%; inconclusive means no clear call, values can overlap the other calls; inactive means below that.
SMILES,FPRL1 ligand,VLA-4 antagonist,FPR binder,VLA-4 agonist,Autofluor Jurkat
O=c1c2ccccc2[se]n1-c1ccccc1,5,-68,-2,40*,1.1
COc1ccccc1/C=C1/C(=N/O)C2CCN1CC2,-1,-14,-4,-14,1.1

# Compound activity from PubChem BioAssay.
